TDP1 cell noCPT: qHTS for Inhibitors of human tyrosyl-DNA phosphodiesterase 1 (TDP1): qHTS in cells in absence of CPT. DT40 Tdp1-/- hTDP1 cells, no CPT, ATP luminescence, 48 h. Potency, µM (series often up to 46.2 µM), inactives show at the top dose activity change, negative = growth inhibition, actives largely listed as inhibitors. 15% of 420,000 active. AID 686978, 2013; note: potency is the fitted concentration of half-maximal effect; nearly all actives have a fitted effect of over 55% in size
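Growth of hTDP1-complemented DT40 Tdp1-knockout cells is measured by ATP luminescence after at least 48 hr compound exposure at 37 °C, with DMSO substituting for the 20 nM CPT used in the parallel screen.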
HT1080 IDH1KD tx: kills HT-1080 cells with IDH1 knockdown; 2% of 360,000 active; HT-1080 IDH1 knockdown viability, ATP luminescence, 48 h; Potency, µM (series often up to 46.1 µM), for inactives: at the top dose activity, negative = toxicity, hits mostly cytotoxic; AID 686971;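 note: potency is the fitted concentration of half-maximal effect; 0% = DMSO wells and -100% = cell-free medium wells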
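Luminescent ATP read-out (CellTiter-Glo, 10 min at room temperature) after 48 h compound exposure at 37 °C gave viability of IDH1-knockdown HT-1080 cells. Activity was normalised to DMSO and cell-free wells, then fitted as concentration-response curves.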
TDP1 cell CPT: DT40-hTDP1 cell growth loss with CPT | Potency, µM (doses to about 46.2 µM), for inactives: at the top dose activity change, negative = growth inhibition, actives largely listed as inhibitors | AID 686979 | chicken DT40 Tdp1-/-;hTDP1 cells + 20 nM CPT, ATP luminescence, 48 h | 12% of 420,000 active; note: potency is the fitted concentration of half-maximal effect; nearly all actives have a fitted effect of over 55% in size
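Chicken DT40 Tdp1-/- cells complemented with human TDP1, 400 cells/well, exposed to compounds plus 20 nM camptothecin for at least 48 h at 37 C; viability read as ATP content by CellTiter-Glo luminescence.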
ELG1 repair inh: blocks ELG1-dependent DNA repair in HEK293T cells; HEK293T ELG1-luciferase reporter, luminescence, 16 h; DNA damage induced by 5-fluorouridine; Potency, µM (top dose mostly 46.1 µM), without a hit: at the top dose activity change, negative = inhibition, actives largely listed as inhibitors; AID 504467; 2.3% of 330,000 active; note: potency is the fitted concentration of half-maximal effect; nearly all actives have a fitted effect of over 55% in size
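Step one: seed 2,000 cells per well. Step two: pin-transfer compound or DMSO alongside 5-fluorouridine. Step three: incubate 16 hr, 37 °C, 5% CO2. Step four: add ONE-Glo, wait 30 min, read luminescence.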
HT1080NT lethal: kills 2HG-producing HT-1080-NT fibrosarcoma cells; HT-1080-NT fibrosarcoma viability, CellTiter-Glo ATP luminescence, 48 h; Potency, µM (titrated, usually from 46.1 µM), for inactives: at the highest dose activity, negative = less viability, most hits filed as cytotoxic; 1.6% of 360,000 active;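 note: NT is the 2HG producing partner of a matched IDH1 knockdown line; potency is the fitted concentration of half-maximal effect; 0% = DMSO-treated cells and -100% = media-only wells without cells; nearly all actives have a fitted effect of over 55% in size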
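HT-1080-NT; 750 cells/well; 5% FBS RPMI; 48 h compound, 37 degrees C; CellTiter-Glo luminescence; curve fitting and curve-class assignment.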
IL-1B inflam inh: inhibitors of inflammasome signaling (IL-1 beta secretion) | THP-1 LPS/ATP IL-1B secretion, AlphaLISA, 16 h; stronger effect = lower value | activity change, % at 57.5 µM | 4.7% of 360,000 active | AID 743279; in the data active = activity change below about -50%; inconclusive = mostly about -30% to -49%
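THP-1 cells pretreated 1 hr with compounds (up to 57.5 uM final), then stimulated with LPS (250 ng/mL final) plus ATP (1.25 mM final); secreted IL-1B measured by AlphaLISA after 16 hr, decreased signal indicating inhibition.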
The depositor's hits bear a star; [ ] = dose if it differs, or a comment. Sampled rows, rich in hits. Any-hit rate of the full collection: about 19%. Unless noted, calls come from the whole dose curve; as a rule, active = well fitted curve in the direction sought with a large enough effect; inconclusive = small, poorly fitted or top-dose-only effect, or another doubt; inactive = no such curve, though single readings can be large; an effect the other way counts as inactive or inconclusive. Unless noted, % is set by controls: 0 for no effect and ±100 for the full control effect.

What do the screens show for `Clc1ccc(SCCCCN2CCNCC2)cc1`?
TDP1 cell noCPT: 18.4µM*; HT1080 IDH1KD tx: inconclusive; TDP1 cell CPT: 20.6µM*; ELG1 repair inh: inconclusive; HT1080NT lethal: inconclusive; IL-1B inflam inh: 0.0

What do the screens show for `Fc1ccccc1Oc1nc(-c2ccncc2)nc2ccccc12`?
TDP1 cell noCPT: 16.4µM*; HT1080 IDH1KD tx: -4.1%; TDP1 cell CPT: inconclusive; ELG1 repair inh: 6.9%; HT1080NT lethal: 9.4%; IL-1B inflam inh: -11.6

Results for O=C(CSc1ncnc2c1cnn2-c1ccccc1)NC1CCCC1 ?
TDP1 cell noCPT: 23.1µM*; HT1080 IDH1KD tx: 5.9%; TDP1 cell CPT: 18.4µM*; ELG1 repair inh: inconclusive; HT1080NT lethal: 6.1%; IL-1B inflam inh: -8.6

What do the screens show for `COc1ccc2nc(NC(=O)C3CCCN(S(=O)(=O)c4cccc5nsnc45)C3)sc2c1` (stereo not given)?
TDP1 cell noCPT: 16.4µM*; HT1080 IDH1KD tx: -9.5%; TDP1 cell CPT: inconclusive; ELG1 repair inh: 11.6µM*; HT1080NT lethal: -12.0%; IL-1B inflam inh: inconclusive

Results for O=C(NNC(=O)c1ccc2ccccc2c1)c1cccc(Cl)c1 ?
TDP1 cell noCPT: -15.5%; HT1080 IDH1KD tx: 0.3%; TDP1 cell CPT: -18.8%; HT1080NT lethal: 0.3%; IL-1B inflam inh: 1.8

Results for O=C(NCCOCCNC(=O)OCc1ccccc1)OCc1ccccc1 ?
TDP1 cell noCPT: -22.4%; HT1080 IDH1KD tx: 3.1%; TDP1 cell CPT: 6.0%; ELG1 repair inh: -13.9%; HT1080NT lethal: -2.2%; IL-1B inflam inh: 23.6

Results for CC1CC(C)(C)CC2(C1)NC(=O)N(CC(=O)N1CCN(S(=O)(=O)c3cccc(Cl)c3Cl)CC1)C2=O (stereo not given) ?
TDP1 cell noCPT: inconclusive; HT1080 IDH1KD tx: -22.6%; TDP1 cell CPT: 18.4µM*; HT1080NT lethal: -1.2%; IL-1B inflam inh: -22.3

What do the screens show for `CCOc1ccccc1N1CCN(C(=O)CNC(=O)c2sc3ccccc3c2Cl)CC1`?
TDP1 cell noCPT: 23.1µM*; HT1080 IDH1KD tx: 0.1%; TDP1 cell CPT: inconclusive; ELG1 repair inh: inconclusive; HT1080NT lethal: -2.6%; IL-1B inflam inh: -20.8

Results for CCN(CC(=O)Nc1ccccc1OC)C(=O)c1ccc(N(C)S(=O)(=O)c2ccc(C)cc2)cc1 ?
TDP1 cell noCPT: 16.4µM*; HT1080 IDH1KD tx: 2.1%; TDP1 cell CPT: 14.6µM*; ELG1 repair inh: 16.4µM*; HT1080NT lethal: 12.6%; IL-1B inflam inh: -3.7

Results for CCOc1ccc(N(CC(=O)NCCc2ccccc2)C(=O)CCC(=O)Nc2nccs2)cc1 ?
TDP1 cell noCPT: 5.5%; HT1080 IDH1KD tx: -17.0%; TDP1 cell CPT: -13.7%; ELG1 repair inh: -10.7%; HT1080NT lethal: -4.4%; IL-1B inflam inh: -6.7

Results for C/C(=N\OCC(=O)NC12CC3CC(CC(C3)C1)C2)c1cc2ccccc2o1 ?
TDP1 cell noCPT: inconclusive; HT1080 IDH1KD tx: inconclusive; TDP1 cell CPT: 20.6µM*; ELG1 repair inh: 1.1%; HT1080NT lethal: inconclusive; IL-1B inflam inh: -90.7*

Results for COC(=O)c1c(NC(=O)COc2ccc(Cl)cc2)sc2c1CC(C)(C)NC2(C)C ?
TDP1 cell noCPT: 3.66µM*; HT1080 IDH1KD tx: -9.7%; TDP1 cell CPT: 2.91µM*; ELG1 repair inh: 13.8%; HT1080NT lethal: 2.1%; IL-1B inflam inh: -97.0*

How did COc1ccc(-c2oc3ccc(-c4cc(OC)c(OC)c(OC)c4)cc3c2C(=O)c2ccc(OC)nc2)cc1 do in these assays?
TDP1 cell noCPT: inconclusive; HT1080 IDH1KD tx: -0.1%; TDP1 cell CPT: inconclusive; ELG1 repair inh: inconclusive; HT1080NT lethal: 1.2%; IL-1B inflam inh: -3.8

How did O=C(c1ccccc1)N(c1ccccc1)c1nccc2ccccc12 do in these assays?
TDP1 cell noCPT: inconclusive; HT1080 IDH1KD tx: 0.9%; TDP1 cell CPT: -18.2%; HT1080NT lethal: 2.8%; IL-1B inflam inh: 50.4

Results for O=C(CCCCCn1nnc2ccccc2c1=O)Nc1ccccc1F ?
TDP1 cell noCPT: -18.9%; HT1080 IDH1KD tx: -7.2%; TDP1 cell CPT: 6.4%; ELG1 repair inh: -5.1%; HT1080NT lethal: 0.2%; IL-1B inflam inh: 58.6

How did COc1ccc(C(=O)OCC(=O)NC2CCCCCC2)cc1OC do in these assays?
TDP1 cell noCPT: -11.0%; HT1080 IDH1KD tx: -3.0%; TDP1 cell CPT: -23.5%; ELG1 repair inh: -5.5%; HT1080NT lethal: -9.2%[9.24 µM]; IL-1B inflam inh: 13.2

Results for CCOc1cccc(C(=O)Nc2ccc3oc(-c4cccnc4)nc3c2)c1 ?
TDP1 cell noCPT: inconclusive; HT1080 IDH1KD tx: 5.9%; TDP1 cell CPT: inconclusive; ELG1 repair inh: 18.3µM*; HT1080NT lethal: 6.7%; IL-1B inflam inh: inconclusive

What do the screens show for `O=C(c1ccc(Cn2cc(Br)cn2)o1)N1N=C(C(F)F)CC1(O)C(F)F` (stereo not given)?
TDP1 cell noCPT: inconclusive; HT1080 IDH1KD tx: 0.3%; TDP1 cell CPT: 20µM*; ELG1 repair inh: -22.5%; HT1080NT lethal: 13.0%; IL-1B inflam inh: -3.1

How did O=[N+]([O-])c1ccccc1OCCN1CCOCC1 do in these assays?
TDP1 cell noCPT: 2.4%; HT1080 IDH1KD tx: 11.5%; TDP1 cell CPT: 18.3%; ELG1 repair inh: 12.8%; HT1080NT lethal: 14.8%; IL-1B inflam inh: 12.0

How did COc1cccc(-c2nc(N)nc(SC)c2C#N)c1 do in these assays?
TDP1 cell noCPT: -17.1%; HT1080 IDH1KD tx: -0.4%; TDP1 cell CPT: 2.8%; ELG1 repair inh: -12.5%; HT1080NT lethal: -0.2%; IL-1B inflam inh: -21.2

How did Cc1ccc(S(=O)(=O)N2CC3C(=O)C[C@@H](c4ccccc4)N(S(=O)(=O)c4ccccc4Cl)C3CC2c2ccccc2)cc1 (stereo not given in full) do in these assays?
TDP1 cell noCPT: -29.6%; HT1080 IDH1KD tx: 0.4%; TDP1 cell CPT: 1.8%; HT1080NT lethal: -0.8%; IL-1B inflam inh: -13.6

What do the screens show for `Cc1ccc2c(c1)c(=O)c(C(=O)c1ccc3c(c1)OCO3)cn2Cc1cccc(F)c1`?
TDP1 cell noCPT: 16.4µM*; TDP1 cell CPT: inconclusive

How did COc1cccc(N2CCN(C(=O)c3ccc(CS(=O)c4ccc(Cl)cc4)o3)CC2)c1 (stereo not given) do in these assays?
TDP1 cell noCPT: 0.92µM*; HT1080 IDH1KD tx: 1.84µM*; TDP1 cell CPT: 0.731µM*; ELG1 repair inh: inconclusive; HT1080NT lethal: inconclusive; IL-1B inflam inh: 24.0

What do the screens show for `COc1ccc(C2NC(=O)N(C)C3=C2C(=O)N(c2cccc(Cl)c2)C3)cc1` (stereo not given)?
TDP1 cell noCPT: -1.0%; TDP1 cell CPT: -2.1%
